An excerpt weighted towards active compounds, which were near 32% of everything screened.
PostGolgi ctrl – yeast control strain growth, post-Golgi counter-screen | AID 738 | inhibition, % at 10 µM | efflux-deficient yeast background strain, growth absorbance A615, 16 h | 98,000 compounds, 5% hits
PostGolgi yeast – growth inhibition of a yeast mutant, post-Golgi transport screen; post-Golgi transport phenotypic cell assay; inhibition, % at 10 µM; 98,000 compounds, 0.9% hits;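 note: yeast cells grown in 1536-well plates; yeast grown about 18 h at 30C before absorbance read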
CYP2C19 act – cytochrome P450 2C19 (human) activation; P33261; recombinant CYP2C19, luciferin-H EGE luminescence; active compounds read high; 0 = fully inhibited enzyme, 1 = untreated enzyme; activation factor at 5 µM; 96,000 tested, under 10 active; AID 1025;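 active = activation factor of at least 2 at 5 µM in the primary screen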;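 note: 0 = wells with 2.5 mM tranylcypromine and 1 = vehicle-only wells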
CYP2C19 inhib – human CYP2C19 inhibition. CYP2C19 Supersomes, luciferin-H EGE luminescence, 30 min. inhibition, % at 5 µM. 96,000 compounds, 21% hits;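 active = CYP2C19 inhibition above a set limit at 5 µM in the primary screen, cut at about 50% in these data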;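 note: plate controls were negative control wells for no effect and 2.5 mM tranylcypromine positive control for full effect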
CYP2C9 act – activators of human CYP2C9. activation factor at 5 µM. recombinant CYP2C9, luciferin-H conversion, luminescence; active compounds read high; factor 1 = untreated enzyme, 0 = blocked. AID 1024. P11712. 96,000 compounds, 1.4% hits;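 active = activation factor of 2 or more for CYP2C9 at a 5 µM dose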;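 note: 0 = sulfaphenazole-blocked wells and 1 = vehicle-only wells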
Target sequence (P11712 whole entry, looked up): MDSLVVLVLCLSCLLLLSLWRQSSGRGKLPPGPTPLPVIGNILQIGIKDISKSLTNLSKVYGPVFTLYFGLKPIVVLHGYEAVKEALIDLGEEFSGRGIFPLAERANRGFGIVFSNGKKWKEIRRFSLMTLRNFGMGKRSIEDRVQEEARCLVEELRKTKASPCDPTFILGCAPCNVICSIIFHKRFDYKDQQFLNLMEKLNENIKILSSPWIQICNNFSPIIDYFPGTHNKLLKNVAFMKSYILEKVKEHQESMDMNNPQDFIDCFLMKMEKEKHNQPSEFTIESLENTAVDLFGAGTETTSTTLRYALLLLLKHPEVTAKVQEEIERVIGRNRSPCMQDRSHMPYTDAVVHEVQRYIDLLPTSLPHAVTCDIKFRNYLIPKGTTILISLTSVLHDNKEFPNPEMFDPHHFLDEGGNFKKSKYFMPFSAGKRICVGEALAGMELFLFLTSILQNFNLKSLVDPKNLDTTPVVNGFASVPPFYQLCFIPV
CYP2C9 inhib – blocks human cytochrome P450 2C9 | AID 777 | P11712 | 96,000 compounds, 20% hits | CYP2C9 Supersomes, luciferin-H conversion, luminescence | inhibition, % at 5 µM;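 active = blocking of liver enzyme CYP2C9 beyond about 50% at 5 µM, limit read from the data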
An asterisk follows results filed as active; x = not tested or not shown. Cut-off read from the data, not from the text of the source, unless noted: active = inhibition above about 30%; inactive = the rest.

SMILES | PostGolgi ctrl | PostGolgi yeast | CYP2C19 act | CYP2C19 inhib | CYP2C9 act | CYP2C9 inhib
CCN1C(=O)c2cccc3c(S(=O)(=O)NCCc4c[nH]c5ccccc45)ccc1c23 | 10.5 | -2.5 | 0.4 | 63.0* | 0.2 | 83.8*
COc1ccc(C2=CC(=O)OC3(CCCC3)O2)cc1 | 13.9 | 4.7 | 0.6 | 35.5 | 0.8 | 15.7
Cc1ccc(NC(=O)c2ccccc2)s1 | 4.2 | -2.4 | 0.4 | 58.4* | 0.6 | 38.4
CC1CCc2nc(NC(=O)c3ccc(S(=O)(=O)N4CCCc5ccccc54)cc3)sc2C1 (stereo not given) | 0.7 | 4.1 | 1 | 0.9 | 0.5 | 54.3*
COc1cccc(S(=O)(=O)NCc2ccc3c(c2)OCO3)c1 | 8.3 | 5.0 | 0 | 100.3* | 0.1 | 91.4*
Cc1ccc2oc(-c3cccc(NC(=O)Cc4cccs4)c3)nc2c1 | -6.8 | -8.3 | 0.8 | 20.7 | 0.2 | 83.5*
CC(C)(C)NC(=O)CN(Cc1cccnc1)C(=O)c1csnn1 | -0.9 | 6.3 | 0.7 | 28.2 | 0.9 | 9.5
N#CCn1nnc(-c2ccc3c(c2)OCO3)n1 | 1.6 | 0.4 | 0.3 | 66.9* | 0.8 | 20.8
Cc1ccccc1CSc1nnc(-c2cccs2)n1Cc1ccco1 | 23.0 | -3.0 | 0.4 | 62.2* | 0.6 | 39.3
CS(=O)(=O)N1CCN(c2ccccc2NC(=O)c2cccnc2Cl)CC1 | 4.7 | -4.3 | 0.9 | 7.0 | 1 | 4.0
CCOc1ccc(C(=O)/C=C/c2ccccc2C(F)(F)F)cc1 | 4.6 | -7.0 | 0.8 | 16.1 | 1.3 | -26.7
CCN(CC)C(=O)C1CCCN(c2ccc([N+](=O)[O-])cc2/C=N/NC(=O)c2ccc([N+](=O)[O-])cc2)C1 (stereo not given) | 2.6 | 7.3 | 0.6 | 37.5 | 1 | -3.1
CCN(C(C)=O)c1nnc(CSc2nc3ccccc3s2)s1 | 3.5 | 2.2 | 0.1 | 88.4* | 1 | 1.6
CCOC(=O)C1CCCN(c2c(Nc3ccc(OCC)cc3)c(=O)c2=O)C1 (stereo not given) | 2.1 | 2.0 | 0.8 | 21.1 | 0.8 | 22.8
CCC1CCCCN1C(=O)Cn1c(=O)oc2ccccc21 (stereo not given) | 2.9 | -23.6 | 0.2 | 83.3* | 0.9 | 12.3
COc1cc2c(cc1OC)C(c1ccccc1)N(C(=O)CCl)CC2 (stereo not given) | 18.2 | -8.2 | 0.6 | 39.3 | 0.6 | 40.2
Cc1ccc(NC(=O)c2cccc(OCc3c(C)noc3C)c2)cc1 | -7.3 | -1.0 | 0.1 | 91.1* | 0 | 95.3*
CCCCOCCCNC1=NCCCCC1 | -6.1 | 3.9 | 1 | -0.9 | 1 | 0.4
C=CCOc1ccc(C2NC(=O)NC(C)=C2C(=O)OC)cc1 (stereo not given) | -4.3 | -0.3 | 0.6 | 44.0 | 0.6 | 39.3
COc1cccc(NC(=O)COC(=O)CCCc2c[nH]c3ccccc23)c1 | 10.6 | 13.9 | 0.7 | 30.0 | 1.7 | -70.2
Nc1nc(Cl)cc(Sc2ccc3ccccc3c2)n1 | 10.0 | 4.7 | 1 | -2.8 | 0.9 | 11.7
O=C(C1CC1)N1CCN=C1SCc1cccc(C(F)(F)F)c1 | 12.9 | 6.1 | 0 | 95.2* | 0.3 | 70.1*
CCOC(=O)Nc1nc(-c2ccccc2)c(C(=O)c2ccc(Cl)cc2)s1 | 27.0 | 8.6 | 0.3 | 72.6* | 0.4 | 64.5*
CCn1c(COc2ccccc2C)nnc1SCC(=O)O | 7.0 | -1.6 | 0.8 | 18.4 | 1.2 | -21.1
Cc1cc(=O)oc2cc(OCC3CC(c4ccccc4)=NO3)ccc12 (stereo not given) | 5.2 | 0.1 | 0.6 | 43.0 | 0.5 | 51.0*
SMILES | PostGolgi ctrl | PostGolgi yeast | CYP2C19 act | CYP2C19 inhib | CYP2C9 act | CYP2C9 inhib
Cc1ccc(NC(=O)CN(C)Cc2nc3ccccc3c(=O)[nH]2)c(Br)c1 | 6.1 | -6.4 | 0.7 | 27.7 | 0.3 | 68.0*
CCCc1nc2sc3c(SCC(=O)NCc4ccco4)ncnc3c2c2c1CCC2 | 7.0 | -10.0 | 1 | -0.3 | 0.6 | 43.1
CCNC(=O)c1ccc(NS(=O)(=O)c2ccccc2)cc1 | -1.9 | -7.0 | 0.7 | 30.2 | 0.7 | 31.1
CC1Cc2ccccc2N1C(=O)CSCC(=O)O (stereo not given) | 8.6 | 4.9 | 1.1 | -7.5 | 1.1 | -12.6
COc1cccc2cc(C(=O)N3CCN(C/C=C/c4ccccc4)CC3)c(=O)oc12 | 7.5 | 3.1 | 0.6 | 35.4 | 2.9* | -186.7
O=C1C=C(NC2CC2)C2(CCCCC2)O1 | 6.7 | 5.2 | 0.9 | 6.0 | 0.9 | 5.1
CC1=CC(C)(C)N(S(=O)(=O)c2ccc(C)cc2)c2ccc(C)cc21 | 59.7* | 1.5 | 0.6 | 38.1 | 0.6 | 39.6
O=C(COc1ccc(Cl)cc1)NCc1nnc(SCC(=O)NCc2ccc3c(c2)OCO3)o1 | 2.1 | -2.7 | 0.5 | 45.6 | 0.3 | 70.4*
COc1ccc(NC(=O)Cn2c(=O)sc3ccccc32)c(OC)c1 | -3.5 | 3.3 | 0.1 | 90.3* | 0.5 | 49.9
CCOC(=O)c1sc2ccc(S(=O)(=O)N3CCOCC3)cc2c1N | 7.7 | 11.0 | 0.7 | 26.8 | 0.6 | 39.4
CCOC(=O)CSc1nnnn1-c1cccc2ccccc12 | 5.6 | 6.4 | x | x | x | x
CC1=NC(C(F)(F)F)(C(F)(F)F)C(C#N)=C(C)N1 | 7.0 | -0.2 | 0.3 | 68.7* | 1 | 0.2
COC(=O)c1ccc(O)c(Sc2cc(C(=O)OC)ccc2O)c1 | 28.0 | -1.0 | 0.1 | 87.9* | 0 | 100.0*
COc1ccc(CCNC(=O)CSc2nnc(-c3ccc(F)cc3)o2)cc1OC | 10.8 | -4.0 | 0.5 | 45.7 | 0.4 | 63.1*
CCN(CC)CCn1nc(C)nc1-c1ccccc1O | -5.8 | 40.4* | 0.1 | 88.3* | 0.9 | 12.8
Cc1ccc(C2(C)NC(=O)N(CCOc3ccccc3)C2=O)cc1 (stereo not given) | 9.1 | 0.7 | 0.2 | 76.9* | 1 | -2.5
O=c1c2c3c(sc2nc2n1CCCCC2)CCCC3 | 30.9* | -13.9 | 0.8 | 19.7 | 0.8 | 24.9
COC(=O)c1ccccc1NC(=S)NC(=O)c1ccccc1C | 11.5 | 7.5 | 0.5 | 51.2* | 0.7 | 26.7
CCCOc1ccc(C2C(=O)N(C3CCCCC3)CC(=O)N2C2CC2)cc1OC (stereo not given) | 5.3 | -1.4 | 1 | 0.0 | 0.7 | 34.7
Nc1cc(Br)c(N)c(Br)c1 | 7.8 | 6.4 | 1 | -1.0 | 1.1 | -8.6
Cc1cccc(N2CCN(c3cccc(C)c3)C2c2cccnc2)c1 | 18.9 | -2.2 | 0.5 | 46.7 | 0.8 | 20.6
